From PubChem BioAssay AID602156 (GNF / Scripps Winzeler lab, 2011)
In all, about 5,700 compounds went through this assay and about 280 (4.9%) were called active. The rule behind the calls is not given here. A selection follows.

Experiment: exo-erythrocytic parasite development inhibition – imaging, Malaria Box, P. yoelii, HepG2-A16-CD81EGFP, dose response (AID 602156)
Conditions: P. yoelii liver stage in HepG2-A16-CD81EGFP

outcome, inactive:
Oc1ccc(-c2nc3ccccc3s2)cc1CN1CCCCC1
O=C1CSC(=S)N1c1cccc(Cl)c1
CC[C@@H]1CCC[C@H](C)CC[C@@H](O[C@@H]2O[C@@H](C)[C@@H](O)[C@@H](N)[C@H]2O)[C@H](CC)CCCNC1=O
CN(CCCNc1nc2ccccc2c2nc(-c3cccnc3)nn12)Cc1ccccc1
O=C(Cc1ccccc1)NCc1ccc(Nc2c(-c3cccnc3)nc3ccccn23)cc1
CCCCCCCSc1c(O)c2ccc(Cl)cc2[nH]c1=O
COc1ccc(Nc2ncnc3[nH]c(-c4cccc([N+](=O)[O-])c4)cc23)cc1
C1CCC(CN2CCc3nc(N4CCCCC4)sc3C2)CC1
CC(=O)N(C1=C(N(C)C)C(=O)c2ccccc2C1=O)c1cccc(O)c1
Oc1ccc(Br)cc1C=NNc1nc2ccccc2[nH]1
CCCOC(=O)C1=C(C)NC2=C(C(=O)CC(c3ccc(OC)c(OC)c3)C2)C1c1ccccc1C (stereo not drawn)
CN(C=Cc1sc2ccc3ccccc3c2[n+]1C)c1ccccc1
Oc1ccc(-c2cncnc2)cc1CNC1CCN(Cc2ccccc2)CC1
CC(C)CN(CC(=O)N1CCC(Nc2nsc3ccccc23)C1)S(C)(=O)=O (stereo not drawn)
COc1ccc2[nH]c(-c3ccccc3)cc(=O)c2c1
COc1ccc(Nc2nc(Nc3ccc(OC)cc3)c3ccccc3n2)cc1
CC(=O)Nc1ccc(C2NC(=O)NC3=Nc4ccccc4SC(c4ccccc4)=C32)cc1 (stereo not drawn)
Cc1cccc(CSc2nnc(C(Cc3ccccc3)NC(=O)C3CCCCC3)n2-c2ccc(Cl)cc2Cl)c1 (stereo not drawn)
Cc1cc(Nc2ccc(C)c(F)c2)n2nc(C)nc2n1
CCN1CCN(c2nc3ccccn3c(=O)c2C=C2SC(=S)N(C(C)C)C2=O)CC1
CCOc1ccccc1C=NNc1nc(Nc2ccccc2)nc(Nc2ccccc2)n1
Cc1cc(C)nc(NNc2c([N+](=O)[O-])cccc2[N+](=O)[O-])n1
O=c1c(NCc2ccco2)nc2cc(Cl)ccc2n1CCNc1ncc(C(F)(F)F)cc1Cl
Cn1c(=O)n(C)c2cc(NC(=O)CCl)ccc21
Oc1ccccc1-c1nc2ncccn2c1Nc1cccc(C(F)(F)F)c1
Cc1cc2cc3c(cc2c(C)n1)c1ccccc1n3C
Cc1ccc(N=C2NC(=O)C(=Cc3ccc(N(C)C)cc3)S2)cc1
c1ccc(CN2CCC(NCc3c[nH]c4ccccc34)CC2)cc1
Cc1ccccc1S(=O)Cc1ccc(C(=O)N2CCN(c3ccccn3)CC2)o1 (stereo not drawn)
CCN1C(=Cc2ccc3cc(C)ccc3[n+]2C)C=Cc2cc(C)ccc21
O=C(NCc1ccccc1)c1cnc(NCCCn2ccnc2)nc1NCCc1ccccc1
N#Cc1ccccc1Cn1nc(-c2cccnc2)oc1=O
Clc1ccc(-c2c[n+](Cc3ccc(Cl)c(Cl)c3)c3n2CCC3)cc1
c1ccc(Cn2c(N=Nc3c(Nc4ccccc4)ccc4ccccc34)nc3ccccc32)cc1
COC(=O)c1c(-c2c(F)cccc2Cl)noc1/C=C/Nc1ccccc1
CCCN(CCC)C(=O)Cn1ccc(=N)c2ccccc21
O=C1N(Cc2cc3ccccc3s2)CC2CN(Cc3ccccc3)CCN12 (stereo not drawn)
O=C1N(Cc2cc3ccccc3s2)CC2CN(Cc3ccoc3)CCN12 (stereo not drawn)
